# Compound activity deposited in PubChem BioAssay by several laboratories.
# This is a sample that favours compounds with a hit; in the whole collection about 3% have one here.
# Mtb BioA inh: inhibitors of Mycobacterium tuberculosis BioA enzyme; purified M. tuberculosis BioA enzyme, plate reader; inhibition, % at 9.99 µM; 360,000 tested, 0.096% active; AID 602481; in the data active = inhibition above about 40%
# GDH-TPI counter: counter-screen for M. tuberculosis FBA inhibitors: GDH-TPI coupled enzymes | GDH-TPI coupled enzyme counterscreen, NADH absorbance | inhibition, % at 4.8 µM | 360,000 tested, 1.2% active | AID 588335; in the data active = inhibition above about 30%;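 note: 0% = DMSO wells and 100% = wells lacking the enzyme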
# Mtb FBA inh: Mtb fructose-bisphosphate aldolase inhibition. P9WQA3. inhibition, % at 1 µM. AID 588726. purified M. tuberculosis FBA, fluorescence read-out. 360,000 tested, 2.3% active; in the data active = inhibition above about 27%;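 note: 0% = vehicle and 100% = reference inhibitor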
# Target sequence (P9WQA3 whole entry, looked up): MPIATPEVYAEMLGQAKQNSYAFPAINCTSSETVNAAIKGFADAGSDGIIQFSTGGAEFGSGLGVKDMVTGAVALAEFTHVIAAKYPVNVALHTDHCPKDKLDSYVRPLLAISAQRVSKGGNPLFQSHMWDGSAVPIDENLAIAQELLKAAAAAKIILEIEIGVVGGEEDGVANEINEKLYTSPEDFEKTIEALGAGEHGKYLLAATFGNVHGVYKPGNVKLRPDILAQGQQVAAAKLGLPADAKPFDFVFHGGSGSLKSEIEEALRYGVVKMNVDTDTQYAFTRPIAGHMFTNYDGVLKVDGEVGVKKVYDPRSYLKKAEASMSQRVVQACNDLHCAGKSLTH
# Vc quorum ag: quorum light induction in luxS cqsA deficient V. cholerae; V. cholerae BH1578 lux reporter, luminescence, 6 h; activation, % at 18.7 µM; 350,000 tested, 0.16% active; in the data active = activation mostly above about 9.7%, no sharp cut-off
# * = called active by the depositor; i = inactive; / = no result given; + = active, no number.
SMILES,Mtb BioA inh,GDH-TPI counter,Mtb FBA inh,Vc quorum ag
Cn1c(SCC(=O)c2ccc(O)cc2O)nnc1-c1ccccc1,/,34*,0,0
NC(=O)C(=O)N/N=C/c1c[nH]c2ccc(Br)cc12,/,19,0,0
CCCN1C[C@H](C)[C@@H](OC)CN(C)C(=O)c2cc(NC(=O)c3ccno3)ccc2OC[C@@H]1C,14,/,/,/
CCc1c(C(=O)NCCc2cccc(C)c2)[nH]c(C)c1C(C)=O,12,12,0,i
O=S(=O)(c1ccccc1)N1N=C(c2ccccc2)CC1c1ccccc1 (centres undefined),/,-2,0,0
Cc1cccn2c(=O)c3cc(C(=O)N4CC(C)CC(C)C4)sc3nc12 (centres undefined),/,4,5,0
Cc1cc(-c2nc3ccccc3s2)ccc1N,/,37*,+,-6
CCCNC(=O)[C@@H]1[C@@H](CO)[C@@H]2Cn3c(ccc(-c4ccncc4)c3=O)[C@H]1N2CC1CC1,-2,/,/,/
Oc1ccc(/C=N\Nc2cc(N3CCOCC3)nc(N3CCOCC3)n2)c(O)c1,0,65*,0,0
C[C@H]1CN([C@@H](C)CO)C(=O)c2cc(NS(=O)(=O)c3ccc(F)cc3)ccc2O[C@H]1CN(C)C(=O)Nc1cccc2ccccc12,1,/,/,/
CO[C@@H]1CN(C)C(=O)c2ccc(NC(=O)C3CCOCC3)cc2OC[C@H](C)N(Cc2nccs2)C[C@@H]1C,1,/,/,/
Cc1cc(N/N=C/c2ccc(O)cc2O)nc(N2CCOCC2)n1,1,69*,-8,0
COC(=O)CSc1nc2cc(OC)ccc2cc1C#N,-1,7,8,-1
CO[C@H]1CN(C)C(=O)c2cc(NC(=O)c3ccc(F)cc3)ccc2OC[C@@H](C)N(C(C)=O)C[C@H]1C,7,/,/,/
Cc1noc(C)c1NC(=O)N(C)C[C@@H]1Oc2ccc(NC(=O)Cn3cnnn3)cc2CC(=O)N([C@H](C)CO)C[C@H]1C,-1,/,/,/
CCOC(=O)c1ccccc1NC(=O)c1cc2sccc2n1C,/,32*,7,0
C[C@H]1CN([C@@H](C)CO)C(=O)Cc2cc(NC(=O)Nc3ccc(C(F)(F)F)cc3)ccc2O[C@H]1CN(C)Cc1ccc2c(c1)OCO2,3,/,/,/
CCC(=O)Nc1ccc2c(c1)OC[C@@H](C)N(Cc1ccccc1)C[C@@H](C)[C@H](OC)CN(C)C2=O,0,/,/,/
CC(C)(O[C@@H]1O[C@H](CO)[C@@H](O)[C@H](O)[C@H]1O)[C@H]1Cc2cc3ccc(=O)oc3cc2O1,-1,33*,+,-5
CC(Oc1ccc2c(-c3ccccc3)cc(=O)oc2c1)C(=O)NCCCN1CCOCC1 (centres undefined),7,13,-1,0
O=[N+]([O-])c1ccc2[nH]c(O)c(N=NC3CS(=O)(=O)CC3O)c2c1 (centres undefined),0,45*,2,i
COc1ccc(NC(=O)Cn2cc(C(=O)c3ccco3)c3ccccc32)cc1,-4,31*,1,0
CC(=O)c1cccc(NC(=O)/C(=C\c2ccco2)NC(=O)c2cccs2)c1,3,32*,-11,i
CC(/C=N/NC(=O)c1n[nH]c2c1CCC2)=C\c1ccccc1,0,31*,-1,0
O=C(O)c1ccc(-c2ccc(-c3ccccc3)cc2)s1,-1,27,118*,0
SMILES,Mtb BioA inh,GDH-TPI counter,Mtb FBA inh,Vc quorum ag
CCN(CC(=O)Nc1ccc(NC(C)=O)cc1)C(=O)/C=C/c1ccc(C)o1,-2,35*,1,i
COc1nc(NCCO)nc(Nc2ccc([N+](=O)[O-])cc2)n1,/,31*,2,0
Clc1ccccc1/C=C/C=N/Nc1nc(N2CCOCC2)nc(N2CCOCC2)n1,-3,40*,-4,0
O=C(Cc1ccccc1)NC1CCCCC1,0,-2,1,0
CC(CC(=O)Nc1ccc2c(c1)c(=O)n(C)n2-c1ccc2ccccc2c1)C(F)(F)F (centres undefined),-1,8,6,i
CC(C)NC(=O)N(C)C[C@H]1Oc2c(NC(=O)C3CC3)cccc2C(=O)N([C@H](C)CO)C[C@H]1C,-3,/,/,/
O=C(N/N=C/c1cccc(OC(=O)c2ccccc2Cl)c1)c1cccnc1,50*,8,2,0
COCCN1CCn2c(nc3cc(NC(=O)c4ccc(OC)cc4)ccc32)C1,13,3,11,6
CNC(=O)N(O)C1N(/N=C/c2ccccc2O)C(=S)SC1(C)C (centres undefined),/,36*,0,-1
COC(CN(C(=O)CCl)C(C(=O)NC1CCCC(C)C1C)c1ccc(C)cc1)OC (centres undefined),5,+,1,0
Cc1ccccc1S(=O)(=O)NCC[C@@H]1CC[C@H](NC(=O)C2CCC2)[C@H](CO)O1,-2,/,/,/
O=C1CC(C(=O)O)S/C(=N\N=C\c2ccc(Br)cc2)N1 (centres undefined),-1,66*,0,-1
O=S(=O)(Nc1cccc(-c2cn3ccsc3n2)c1)c1ccc(F)cc1,1,-5,1,-1
COC(=O)Cc1c(C)c2ccc(O)c(CNCc3ccc(OC)c(OC)c3)c2oc1=O,-1,24,+,i
COC(=O)c1sc2nc(N)c(C#N)cc2c1N,/,16,-2,0
CCCCn1c(NS(=O)(=O)c2ccc(C)cc2)c(S(=O)(=O)c2ccccc2)c2nc3ccccc3nc21,1,8,5,-1
O=C(Nc1ccccc1F)N[C@H]1CC[C@H](CCNS(=O)(=O)c2ccccc2)O[C@H]1CO,0,/,/,/
Cc1ccc(Nc2nc(N)nc(N)c2N=O)cc1C,-2,/,0,/
COc1ccc(N=Nc2c(N)nn(C)c2N)cc1,/,60*,-5,/
O=c1c(-c2ccc([N+](=O)[O-])cc2)coc2c(O)c(O)ccc12,/,17,-2,-4
Cc1c(C(=O)/C=C/N(C)C)nnn1-c1ccc(Cl)cc1C#N,-1,46*,-4,-1
CNC[C@@H]1Oc2ccc(NC(=O)NC3CCCCC3)cc2C(=O)N([C@H](C)CO)C[C@H]1C,0,/,/,/
CO[C@@H]1CN(C)C(=O)c2ccc(NC(=O)C3CC3)cc2OC[C@H](C)N(Cc2nccs2)C[C@@H]1C,3,/,/,/
Cc1c(C(=O)Nc2ccc(S(=O)(=O)N3CCOCC3)cc2)cccc1[N+](=O)[O-],3,6,+,-1
CN1CCN(c2ccc(C=O)cc2)CC1,1,37*,-3,-1
SMILES,Mtb BioA inh,GDH-TPI counter,Mtb FBA inh,Vc quorum ag
CCC(=O)Nc1ccc2c(c1)C(=O)N(C)C[C@@H](OC)[C@H](C)CN(CC1CC1)[C@@H](C)CO2,0,/,/,/
O=C(NCC1CCCO1)c1ccc2c(c1)N(Cc1ccccc1)CCS2 (centres undefined),1,-8,141*,-2
CN1C(=C2C(=O)OC(C)(C)OC2=O)Sc2ccccc21,2,46*,-3,-1
C[C@@H]1CN([C@@H](C)CO)C(=O)Cc2cc(NS(C)(=O)=O)ccc2O[C@@H]1CN(C)C(=O)Nc1ccc2c(c1)OCO2,-1,/,/,/
Cc1noc(C)c1NC(=O)N(C)C[C@H]1Oc2ccc(NC(=O)Nc3ccc(C(F)(F)F)cc3)cc2C(=O)N([C@@H](C)CO)C[C@@H]1C,-4,/,/,/
O=C(Nc1nnc(-c2cccnc2)s1)c1cccs1,-1,42*,3,i
Cc1coc2cc3oc(=O)c(CC(=O)N4C[C@H]5C[C@@H](C4)c4cccc(=O)n4C5)c(C)c3cc12,-1,3,20,0
Cc1ccc(/C=N/Nc2cc(C)nc(N3CCOCC3)n2)cc1,/,31*,-2,0
